From PubChem BioAssay AID2288 (National Center for Advancing Translational Sciences (NCATS), 2010)
Fewer than 10 of roughly 340,000 compounds were called active. Not shown: some 2% with an inconclusive outcome. Calls follow the shape of the dose curve; as a rule, active = well fitted curve in the direction sought with a large enough effect; inconclusive = small, poorly fitted or top-dose-only effect, or another doubt; inactive = no such curve, though single readings can be large or run the other way. A selection follows.

Assay: qHTS Assay for Modulators of miRNAs and/orActivators of miR-21;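 also: % of control where 0% means no effect; miR-21 action dims this reporter so a rising signal means less miR-21 action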
Conditions: HeLa miR-21 FLuc reporter, luciferase, 48 h; series mostly up to 38.3 µM; activity change, positive = activation: at the top concentration
Text: MLSCN Grant: 1 R21 NS059478-01 Assay Provider: Qihong Huang, The Wistar Institute NCGC Assay Overview: MicroRNAs (miRNAs) are endogenously encoded small (~20-25 nucleotides), nonprotein-coding RNAs that are involved in post-transcriptional repression of target messenger RNAs (mRNAs) (Le and Hannon, 2004). Estimated to be involved in the regulation of 30% of all protein-coding mRNAs (Filipowicz et al., 2008), miRNAs play a significant role in many biological processes including cellular differentiation and tissue development (Ghildiyal and Zamore, 2009).
NCGC Assay Protocol Summary: Reagents: HeLa cells stably expressing firefly luciferase (FLuc) under the control of a CMV promoter (upstream) and a miR-21 binding sequence directly downstream of the gene. These cells endogenously express miR-21. Control compounds used were compound C3 (provided by collaborator), N6-phenyladenosine (MP Biomedicals, 0215379625), and DMSO. Assay Summary: 6uL of HeLa miR-21-FLuc cells in assay buffer (DMEM, Invitrogen #21063-029; 10% FBS, HyClone #SH30071.03) were dispensed at 2000cells/well (3.3 x 10^5 cells/mL) into Greiner solid-white TC-treated 1536-well plates using a Multidrop Combi (Thermo Fisher Scientific). Plates were incubated for one hour at 37 degree Celsius, 95% humidity, 5% CO2. These assay plates were then treated with 23nL of compound or DMSO using a Kalypsys pin tool, which allows for delivery of a 24-point titration of each compound to the assay plate, with a final compound concentration ranging from approximately 40uM to 5pM. Assay plates were then incubated for 48 hours. After incubation, plates were allowed to come to RT for one hour prior to delivery of 3uL of 3X luciferase detection reagent. After a 15 minute incubation to allow for cell lysis, luciferase activity was measured using a ViewLux CCD imager (PerkinElmer), with an average exposure time of 2-12 seconds. Keywords: NIH Roadmap, MLPCN, MLSMR, qHTS, miR-21, microRNA, firefly luciferase, FLuc.

Activity change, positive = activation, inactive:
CCOc1ccc(CCNC(=O)c2ccc3c(c2)sc2nc(-c4ccc(F)cc4)cn23)cc1OCC 1.62%
Cc1cc(NC(=O)c2ccc(-c3ccc(Cl)cc3)o2)cc(-c2nc3ncccc3o2)c1O 2.05%
O=C(CSc1oc(-c2ccco2)nc1S(=O)(=O)c1ccccc1)c1ccc(Cl)cc1 8.21%
COc1cccc(CNC(=O)Cc2csc3nc(-c4ccccc4)cn23)c1 -0.468%
Cc1ccc(NC(=O)c2ccc(CN3CC(=O)N4CCCCC4C3=O)cc2)c(Cl)c1 (stereo unspecified) 1.68%
O=C(Cn1ncn2nc(-c3cccs3)cc2c1=O)NCc1cccc(Br)c1 -2.62%
Cc1ccc(C)c(OCC(=O)Nc2sc3c(c2C#N)CCCC3)c1C -1.24%
COc1cccc(N2CCN(S(=O)(=O)c3cc(Br)cc4c3N(C(=O)C3CC3)CC4)CC2)c1 -0.588%
CCNS(=O)(=O)c1cc(-c2nnc(Nc3cccc(C(F)(F)F)c3)c3ccccc23)ccc1C -0.871%
Cc1nn(-c2ccc(N3CCCCC3)nn2)c(C)c1CCC(=O)NCc1ccccc1F 18.3%
CCOc1ccc(N(CC)C(=O)c2cc3c(=O)oc4ccccc4c3s2)cc1 -10.1%
CCCN(CCC)S(=O)(=O)c1ccc(C(=O)Nc2sc3c(c2C(=O)OC)CCN(CC)C3)cc1 22.1%
COC(=O)c1ccccc1NC(=O)c1cc(-c2ccccc2O)no1 5.97%
COC(=O)CC1Oc2ccccc2-n2cc(-c3ccccc3)nc21 (stereo unspecified) 12.2%
CCc1cc2c(cc3c(=O)n(CC(=O)N4CCN(c5cc(Cl)ccc5C)CC4)ncn32)s1 0.215%
CCOC(=O)c1ccc(NC(=O)Cn2cc(S(=O)(=O)Cc3ccccc3F)c3ccccc32)cc1 -1.64%
CCOC(=O)c1cnc2c(C)cc(C)cc2c1Nc1ccc(N2CCOCC2)cc1 -4.37%
Cc1cccc(CNC(=O)c2cnc3sc(N4CCCCC4)nn3c2=O)c1 -1.19%
Cc1nn(-c2ccc(N3CCCCC3)nn2)c(C)c1CCC(=O)NCc1ccc(F)cc1 -12.7%
Cc1cccc(-n2ccnc2SCC(=O)Nc2cccc3ccccc23)c1C 5.86%
CCOc1ccc(C(=O)c2cn(Cc3ccccc3OC)c3ccc(F)cc3c2=O)cc1 1.46%
CCOC(=O)c1cccc(NC(=O)c2cc(CN3CCCC3)on2)c1 -64%
O=C(Nc1ccc2nc(SCCOc3ccccc3Cl)sc2c1)c1ccco1 9%
Cc1ccc2c(=O)cc(C(=O)Nc3sc4c(c3C(=O)NCc3cccnc3)CCCC4)oc2c1 1.15%
Cc1ccc(CN2C(=O)SC(Nc3ccccc3)C2=O)cc1 (stereo unspecified) 2.92%
O=C(CCS(=O)(=O)c1cc(Br)cc2c1N(C(=O)C1CC1)CC2)Nc1ccc(C(F)(F)F)cc1 -1.46%
